In PubChem BioAssay AID624297 (National Center for Advancing Translational Sciences (NCATS), 2012):
The campaign covered roughly 340,000 compounds. About 6,200 (1.8%) were called active. Roughly 10% stayed inconclusive and do not appear here. Calls follow the shape of the dose curve; as a rule, active = well fitted activation curve with a large enough effect; inconclusive = small, poorly fitted or top-dose-only effect; inactive = no such curve, though single readings can be large or run the other way. What follows is part of a selection rich in actives, with near analogues and random picks from the rest.

Test: A quantitative high throughput screen for small molecules that induce DNA re-replication in SW480 colon adenocarcinoma cells. Also: nearly all actives have a fitted effect of over 55% in size. As to re-replication activation: % of control where 0% means no effect.
Settings: Hoechst DNA content imaging, 48 h; series mostly up to 46.1 µM
Description: H Molecular Libraries Probe Production Network [MLPCN] NIH Chemical Genomics Center [NCGC] MLPCN Grant: Fast Track K99 CA136555 Assay Provider: Melvin DePamphilis, NICHD, NIH Assay Overview Eukaryotic cells normally restrict genome duplication to once per cell division. When this process is aberrant, DNA re-replication occurs when cells reinitiate DNA replication before the first round of replication is complete. DNA re-replication induces the DNA damage response, arrests cell proliferation, and triggers apoptosis. The cell cycle components cyclin A, Cdt-1, Cdc6 and geminin are critical regulators of this process and their misregulation results in DNA re-replication in normal and cancer cells. To identify compounds that induce re-replication in normal cells, an image-based assay was used to measure DNA content of nuclei, as detected by the fluorescent DNA binding dye, Hoechst. Cell nuclei were imaged by a fluorescence scanning plate imager and compounds that induce DNA re-replication were identified by the increase of nuclei with elevated fluorescence intensity
For screening, 250 cells in 5 uL/well were dispensed into black clear 1536-well plates (Aurora) using a solenoid-based dispenser. Following transfer of 23 nL compound or DMSO vehicle by a pin tool, the plates were incubated 48 hr at 37 C and 5% CO2. After addition of 1 uL/well Hoescht stain, the plates were incubated 40 min at 37 C, 5% CO2 and total intensity of fluorescent objects (nuclei) were enumerated by an Acumen Explorer Ex3 (TTP LabTech) fluorescence scanning plate imager (405 nm excitation, 500-530 nm emission). Keywords: NIH Roadmap, MLPCN, MLI, MLSMR, qHTS, NCGC, DNA replication, cancer
Potency is read from the fitted curve at half-maximal effect.

Potency, active:
CC(CN1CCCCC1)c1ccccc1 (stereo unspecified) 5.8 µM, COc1ccccc1N1N=C(c2cccs2)CC1c1ccccc1 (stereo unspecified) 2.59 µM, COc1cc(C#Cc2ccc3cc(CCCO)oc(=O)c3c2)cc(OC)c1 3.26 µM, COc1ccc(OC)c(NC(=O)c2sc3nc(C)cc(C)c3c2N)c1 9.2 µM, CN1c2ccc(C=O)c3c(C=O)ccc(c23)N(C)C1(C)C 3.26 µM, CCCNC(=S)NC1CC2CCCC(C1)N2CC(C)C (stereo unspecified) 20.6 µM, COc1ccc(CN2CCC(n3nccc3NC(=O)CCCc3ccccc3)CC2)cc1C 18.4 µM, O=C(Nc1ccc(NC(=O)c2ccco2)c(Cl)c1)c1cccc([N+](=O)[O-])c1 0.651 µM, COc1ccc(/C=C2/CCCc3ccccc3C2=O)cc1 9.2 µM, O=C(N/N=C\c1cc2c(cc1Cl)OCO2)c1ccc(Br)s1 7.31 µM, CCCCCCCCCCOC(=O)Cn1c(COc2ccc(C)cc2)[n+](C)c2ccccc21 20.6 µM, COc1cccc(C(=O)Nc2ccc(N3CCN(C(=O)c4ccco4)CC3)cc2)c1 18.4 µM, CCOC(=O)CC(=O)CSc1nc(-c2ccccc2)cc(-c2ccc(Cl)cc2)c1C#N 20.6 µM

Potency, inactive:
O=C(CN1CCN(S(=O)(=O)/C=C/c2ccccc2)CC1)NC(=O)NCc1ccco1, O=C(CN1C(=O)NC(Cc2c[nH]c3ccccc23)C1=O)Nc1ccccc1C(F)(F)F (stereo unspecified), Cc1c(NC(=O)c2cccnc2)c(=O)n(-c2ccccc2)n1C, CCN(CC)CCCNC(=O)c1cc2c(=O)[nH]c3ccc(C)cc3c2s1, Cc1ccc(NC(=O)NC2CCCCC2)cc1S(=O)(=O)N1CCOCC1, CC1CCCCC12NC(=O)N(CC(=O)N1CCN(c3ccccc3)CC1)C2=O (stereo unspecified), COc1ccc(/C=C/C(=O)Nc2cccnc2)cc1OC, COC(=O)CC(CC(=O)OC)n1cccc1, Cn1cnnc1SCc1nnc(-c2ccccc2Br)o1, Cc1ccnc(NC(=O)c2ccoc2C)c1, Cc1cc(C(=O)OCC(=O)N2C(C)CCCC2C)c2ccccc2n1 (stereo unspecified), Cc1ccc(S(=O)(=O)Cc2cc(-c3ccc(Cl)cc3)no2)cc1, CCOc1cccc(=O)c2c(C)n(CC3CCCO3)c(C)c12 (stereo unspecified), O=C(OCC(=O)N1CCN(C(=O)c2ccco2)CC1)c1c(Cl)cccc1Cl, Cc1nc(N)nc(Cl)c1CCC1OCCO1, O=C(O)C(c1cccs1)C1(O)CCCCC1 (stereo unspecified), COc1cccc(NC(=O)CN(C)C(=O)/C=C/c2cn(-c3ccccc3)nc2-c2cccs2)c1, CC1O[C@@H](OC2C(O)C(C)O[C@H](OC(=O)[C@]34CCC(C)(C)C[C@H]3C3=CCC5[C@@]6(C)CC(O)C(O[C@@H]7OC(CO)C(O)[C@@H](O)[C@@H]7O)[C@@](C)(C(=O)O)C6CC[C@@]5(C)[C@]3(CO)CC4)C2O[C@H]2OC(C)[C@@H](O[C@@H]3OCC(O[C@@H]4OC(CO)C(O)[C@H](O)C4O)[C@@H](O)[C@@H]3O)[C@H](O)C2O)C(O)C(O)C1O (stereo partly specified), COc1ccccc1N1CCN(C(=O)c2cc(=O)c3cc(C)ccc3o2)CC1, CC(C)NC(=O)Nc1cccc2c1O[C@@H](CN(C)S(=O)(=O)c1ccc(F)cc1)[C@@H](C)CN([C@H](C)CO)C2=O, O=C(COC(=O)c1ccc(Br)o1)NC12CC3CC(CC(C3)C1)C2, COc1ccc(C(CNC(=O)c2cccc(S(=O)(=O)Nc3ccc(Br)cc3)c2)N(C)C)cc1 (stereo unspecified), O=S1(=O)CCOC[C@H](Cc2ccccc2)N1Cc1ccccc1Br, O=C1NCC(c2ccccc2)(c2ccccc2)C(=O)N1, Cc1cc(C#N)c(SCC(N)=O)nc1-c1ccc(F)cc1, CCCN1C2CCCC1CC(NC(=O)c1cccc(OC)c1)C2 (stereo unspecified), COC(=O)Cc1nc2c(N)nc(N)nc2[nH]c1=O, COc1ccc(C)cc1NC(=O)CSc1cccc[n+]1[O-], COc1ccccc1-c1sc2ccccc2c1C#CC1(O)CCCCC1, CC(=O)Oc1ccc2c(c1)C(=O)c1ccccc1C2=O, Cc1cc([N+](=O)[O-])ccc1NS(=O)(=O)c1ccccc1, CCCN(C(=O)CSc1nnc(N)s1)c1c(N)n(Cc2ccccc2)c(=O)[nH]c1=O, Cc1ccc(-n2c(O)c(C=Nc3ccc(S(=O)(=O)Nc4ncccn4)cc3)c3ccccc3c2=O)cc1C, COc1ccccc1N(CC(=O)Nc1c(C)n(C)n(-c2ccccc2)c1=O)S(=O)(=O)c1ccccc1, O=C(c1cccnc1)N(Cc1ccccc1)C(=O)c1cccnc1, Oc1ccccc1N1CCN(c2ncnc3sc(-c4ccccc4)cc23)CC1, Cc1noc(C)c1NC(=O)Nc1cccc2c1O[C@H](CN(C)C(=O)Nc1ccccc1)[C@@H](C)CN([C@H](C)CO)C2=O, O=C(Nc1ccc(O)cc1)c1ccccc1O, Cc1cc(C(=O)Nc2nnc(C3CC3)s2)c(C)s1, COc1cc(C(=O)CCc2ccc3c(c2)OCO3)cc(OC)c1OC, COC1=NC2=NCCN2C(OC)=N1, CCOC(=O)c1ccccc1NC(=O)CSc1nc2c(sc(=S)n2CC)c(=O)[nH]1, Cc1cc(C)nc(Nc2cc([N+](=O)[O-])ccc2C)n1, COc1ccc(C)cc1NC(=O)CN1c2cccc3cccc(c23)S1(=O)=O, CC(C)(C)C1CCC(=NNC(=O)c2cc(-c3ccccc3)n[nH]2)CC1 (stereo unspecified), C=CC(=O)Nc1ccc(Nc2ccnc(Nc3ccc(N4CCN(C)CC4)cc3)n2)cc1

re-replication activation, inactive:
COc1ccc(CN2C(CC(=O)Nc3cccnc3)c3ccc(C(F)(F)F)cc3S2(=O)=O)cc1 (stereo unspecified) -6.2% [at 9.22 µM], O=C(Cc1ccc(NC(=O)C2CCCN(C(=O)CCc3ccccc3)C2)cc1)Nc1ccc(C(=O)N2CCOCC2)cc1 (stereo unspecified) -31.4% [at 9.22 µM]
